Results on 16 compounds are retold here after PubChem BioAssay (EPA / NIEHS).

As a reminder, the AC50 is the concentration at which the activity in the assay is half-maximal.

The nature of assay [1]: ATG_PBREM_CIS: Attagene CIS-FACTORIAL HepG2 Assay for human Phenobarbital-responsive Enhancer Module (PBREM) (AID 2282955). Particulars: HepG2 PBREM cis-reporter, Attagene multiplexed transcription; actives raise or lower the signal. In outline:
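Endogenous transcription factors in human liver HepG2 cells drive a PBREM cis-element reporter, whose transcript level after 24 h treatment is quantified by RT-PCR with capillary electrophoresis; activity fitted in both directions against DMSO.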

Assay [2] has as its target Paired box protein Pax-6 (Homo sapiens) (UniProt P26367). Description: ATG_Pax6_CIS: Attagene CIS-FACTORIAL HepG2 Assay for human Paired Box 6 (PAX6) (AID 2282956). To be noted: HepG2 CIS-FACTORIAL PAX6 reporter transcription, RNA readout; actives raise or lower the signal. In outline: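 HepG2 cells transiently transfected with multiplexed cis-promoter reporter units (endogenous TF activity) were dosed for 24 h. Reporter mRNA was quantified by RT-PCR, 6-FAM labeling, HpaI digestion and capillary electrophoresis; bidirectional fitting versus DMSO baseline.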

Assay [3] in a line: ATG_PXRE_CIS: Attagene CIS-FACTORIAL HepG2 Assay for human Pregnane X Receptor Element (PXRE) (AID 2282957). Particulars: HepG2 Attagene CIS-FACTORIAL PXRE reporter, mRNA; actives raise or lower the signal. In outline: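 Multiplexed cis-reporter assay in transiently transfected human HepG2 cells; 24 h chemical exposure. Reporter transcripts quantified by RT-PCR with fluorescent labeling and capillary electrophoresis.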

Assay [4] can be described thus: ATG_PPRE_CIS: Attagene CIS-FACTORIAL HepG2 Assay for human Peroxisome Proliferator-activated Response Element (PPRE) (AID 2282958). Particulars: HepG2 PPRE cis-element reporter, Attagene transcription factor profiling; actives raise or lower the signal. The essentials:
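HepG2, transient MRTU transfection (cis promoter elements, endogenous TFs). 24 h dosing. RNA → oligo(dT) RT → PCR → 6-FAM primer extension → HpaI digest → CE. Bidirectional fit vs DMSO.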

Assay [5] can be described thus: ATG_Sox_CIS: Attagene CIS-FACTORIAL HepG2 Assay for human SRY-box transcription factor (SOX) (AID 2282960). Particulars: HepG2 Attagene cis-factorial SOX reporter, mRNA; actives raise or lower the signal. The essentials:
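Endogenous factor activity in human liver HepG2 cells carrying transfected cis-regulated reporter units. RNA taken 24 h post-dose, reverse-transcribed, PCR-amplified and sized by capillary electrophoresis. Gain or loss of signal fitted relative to DMSO.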

Assay [6] is described as follows: ATG_SREBP_CIS: Attagene CIS-FACTORIAL HepG2 Assay for human Sterol Regulatory Element Binding (SREBP) (AID 2282962). Particulars: HepG2 Attagene cis-factorial SREBP reporter, mRNA; actives raise or lower the signal. In outline: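 HepG2 cells transiently transfected with multiplexed cis-element reporter units report endogenous transcription factor activity. After 24 h of chemical exposure, reporter mRNA was quantified by RT-PCR, 6-FAM labelling, HpaI digestion and capillary electrophoresis; bidirectional fits used DMSO as baseline.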

In assay [7] the target is Signal transducer and activator of transcription 3 (Homo sapiens) (UniProt P40763). Description: ATG_STAT3_CIS: Attagene CIS-FACTORIAL HepG2 Assay for human Signal Transducer and Activator of Transcription 3 (STAT3) (AID 2282963). Particulars: HepG2, Attagene cis-factorial STAT3 reporter transcription; actives raise or lower the signal. The essentials:
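Endogenous STAT3-responsive cis-element activity was read in transiently transfected HepG2 cells after 24 h treatment. Reporter transcripts were quantified via RT-PCR and capillary electrophoresis, with DMSO as negative control and bidirectional curve fitting.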

Assay [8] in a line: ATG_TA_CIS: Attagene CIS-FACTORIAL HepG2 Assay for human TA Basal Promoter (AID 2282964). To be noted: HepG2 Attagene CIS-factorial TA basal promoter reporter; actives raise or lower the signal. In outline: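 Fluorescence from labelled RT-PCR reporter fragments, separated by capillary electrophoresis, gives the signal. Cells: HepG2 transiently carrying multiple reporter units, 24 h chemical dosing. Gain or loss relative to DMSO.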

Assay [9] can be described thus: ATG_RORE_CIS: Attagene CIS-FACTORIAL HepG2 Assay for human RAR-related Orphan Receptor Element (RORE) (AID 2282959). Particulars: HepG2 Attagene cis-factorial RORE reporter, mRNA; actives raise or lower the signal. In outline: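 Transient MRTU transfection of human HepG2 liver cells (FuGene 6); 24 h compound exposure; TriZol RNA, oligo(dT) RT, PCR, FAM labeling, HpaI cut, CE fragment analysis. DMSO = negative control/baseline.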

The target in assay [10] is Transcription factor Sp1 (Homo sapiens) (UniProt P08047). Nature of the assay: ATG_Sp1_CIS: Attagene CIS-FACTORIAL HepG2 Assay for human Specificity Protein 1 (Sp1) (AID 2282961). Particulars: HepG2 Sp1 cis-reporter transcription, actives raise or lower the signal. The essentials:
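Transient MRTU-transfected HepG2, 24 h compound exposure. Total RNA → oligo(dT) RT → PCR of reporter → 6-FAM primer extension → HpaI digest → CE. Endpoint fitted both directions vs DMSO.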

Where “and” joins values, the source holds several entries; their conditions need not be identical. Identical values can stand only once. Some structures have more than one record in an assay (separate samples or runs), and their calls can disagree. Calls of active or inactive are those of the source. Rule for the calls: active = hit-call score of the fitted dose curve at least 0.9, where 1 is the maximum; inactive = score below 0.9.

Transcription factor Sp1 (Homo sapiens), sequence (P08047 whole entry, looked up): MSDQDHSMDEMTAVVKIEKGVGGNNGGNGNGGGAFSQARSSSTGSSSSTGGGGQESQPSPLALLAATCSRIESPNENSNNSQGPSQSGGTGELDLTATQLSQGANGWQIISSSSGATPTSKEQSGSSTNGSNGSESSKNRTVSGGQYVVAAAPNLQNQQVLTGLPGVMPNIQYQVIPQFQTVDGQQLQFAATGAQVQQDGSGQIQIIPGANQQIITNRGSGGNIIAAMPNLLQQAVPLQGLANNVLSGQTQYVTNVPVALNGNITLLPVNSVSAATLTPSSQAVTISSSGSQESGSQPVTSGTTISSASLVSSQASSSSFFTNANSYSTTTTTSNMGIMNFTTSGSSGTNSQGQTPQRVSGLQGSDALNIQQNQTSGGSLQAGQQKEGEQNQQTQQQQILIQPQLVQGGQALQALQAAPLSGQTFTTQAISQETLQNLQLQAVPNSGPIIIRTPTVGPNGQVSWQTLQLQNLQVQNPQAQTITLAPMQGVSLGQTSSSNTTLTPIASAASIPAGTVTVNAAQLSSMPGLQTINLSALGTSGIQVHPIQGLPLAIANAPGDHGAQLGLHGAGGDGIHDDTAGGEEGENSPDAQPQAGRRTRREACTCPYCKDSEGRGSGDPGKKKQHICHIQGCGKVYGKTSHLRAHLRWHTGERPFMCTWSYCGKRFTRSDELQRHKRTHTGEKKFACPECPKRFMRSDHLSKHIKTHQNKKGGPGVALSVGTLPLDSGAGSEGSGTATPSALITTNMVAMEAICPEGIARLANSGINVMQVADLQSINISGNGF
Paired box protein Pax-6 (Homo sapiens), sequence (P26367 whole entry, looked up): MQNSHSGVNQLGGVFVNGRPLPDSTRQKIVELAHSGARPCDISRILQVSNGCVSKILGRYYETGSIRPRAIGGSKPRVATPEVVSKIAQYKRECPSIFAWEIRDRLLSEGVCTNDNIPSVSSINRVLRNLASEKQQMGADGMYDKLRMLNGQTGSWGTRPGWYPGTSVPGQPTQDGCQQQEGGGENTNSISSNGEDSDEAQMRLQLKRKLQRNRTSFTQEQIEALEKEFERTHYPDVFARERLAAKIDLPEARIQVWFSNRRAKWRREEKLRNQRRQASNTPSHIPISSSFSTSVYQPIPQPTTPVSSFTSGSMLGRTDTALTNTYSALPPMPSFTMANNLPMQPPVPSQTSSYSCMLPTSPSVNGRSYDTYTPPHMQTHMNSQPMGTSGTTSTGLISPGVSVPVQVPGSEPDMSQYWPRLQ
Signal transducer and activator of transcription 3 (Homo sapiens), sequence (P40763 whole entry, looked up): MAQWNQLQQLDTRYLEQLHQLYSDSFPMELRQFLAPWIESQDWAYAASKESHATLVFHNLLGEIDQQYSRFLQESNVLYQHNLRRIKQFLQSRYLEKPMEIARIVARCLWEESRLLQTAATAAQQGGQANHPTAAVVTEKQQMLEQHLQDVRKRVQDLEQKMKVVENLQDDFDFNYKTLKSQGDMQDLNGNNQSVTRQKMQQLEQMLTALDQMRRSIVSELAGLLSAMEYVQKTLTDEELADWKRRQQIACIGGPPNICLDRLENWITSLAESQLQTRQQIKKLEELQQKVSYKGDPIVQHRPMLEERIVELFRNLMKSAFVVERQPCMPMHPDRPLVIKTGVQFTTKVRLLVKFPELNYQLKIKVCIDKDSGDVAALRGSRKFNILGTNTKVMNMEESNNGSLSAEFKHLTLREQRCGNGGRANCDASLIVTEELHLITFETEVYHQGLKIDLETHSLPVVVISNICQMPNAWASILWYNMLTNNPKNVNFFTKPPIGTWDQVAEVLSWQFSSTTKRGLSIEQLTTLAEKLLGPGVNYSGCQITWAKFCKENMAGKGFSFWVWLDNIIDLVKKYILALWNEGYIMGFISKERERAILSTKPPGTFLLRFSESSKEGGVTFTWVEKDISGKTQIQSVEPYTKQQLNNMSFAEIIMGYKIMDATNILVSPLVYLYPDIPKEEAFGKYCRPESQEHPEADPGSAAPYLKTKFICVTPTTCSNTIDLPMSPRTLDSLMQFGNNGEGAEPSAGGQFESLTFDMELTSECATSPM

Take `Cc1ccc(S(=O)(=O)O)c(C)c1`: the outcome in assay [1], in assay [2], in assay [3], in [4], in assay [5] and in assay [6] was inactive. For the same compound, the compound was classed as inactive in [7] and in assay [8]. Besides, in [3], the AC50 was 27.3 µM (active).

On to `O=C1OC2(c3ccccc31)c1cc(Br)c(O)c(Br)c1Oc1c2cc(Br)c(O)c1Br`, for which the AC50 is 52.2 µM (active) in assay [1]; 25.8 µM (active) and 5.86 µM (active) in assay [3]; 74.9 µM (active) and 46.2 µM (active) in assay [9]. The result in [1], in assay [2], in [4], in assay [5], in [6] and in [7] was inactive. Also, the call in assay [8] was inactive.

For `Cc1cc(C)c(O)c(C)c1`, the result in assay [1], in assay [2], in [3], in [4], in [9] and in assay [5] was inactive. Besides, the result in assay [6], in assay [7] and in assay [8] was inactive.

Take `CCCOC(=O)c1ccc(O)cc1`: the result in [1], in [2], in [4], in assay [9], in [6] and in [7] was inactive. The compound was classed as inactive in assay [8]. The concentration at half-maximal activity (AC50) in assay [2] was 142 µM (active); in assay [3], 34.2 µM (active) and 60 µM (active); in assay [4], 77.5 µM (active); in assay [9], 128 µM (active); in [6] it was 26.4 µM (active); in [8], 162 µM (active).

In the case of `COc1cc(CCC(=O)CC(=O)CCc2ccc(O)c(OC)c2)ccc1O`, the result in [1], in assay [2], in assay [4], in assay [9], in assay [10] and in [6] was inactive. Besides, the result in assay [7] and in [8] was inactive. Further, in assay [3], the AC50 is 8.44 µM (active).

Regarding `CCCCC(CC)COC(=O)CCCCC(=O)OCc1ccccc1` (stereo not given), the outcome in [1], in assay [2], in assay [4], in [9], in assay [5] and in assay [10] was inactive. The compound was classed as inactive in assay [6], in assay [7] and in assay [8]. Further, the AC50 in assay [3] was 12.4 µM (active).

Turning to `OCCC(F)(F)C(F)(F)C(F)(F)C(F)(F)C(F)(F)C(F)(F)F`, the result in assay [1], in [2], in [3], in [4], in assay [9] and in assay [5] was inactive. For the same compound, the outcome in [10], in assay [6], in assay [7] and in assay [8] was inactive. The AC50 in [2] was 176 µM (active); in assay [6] it was 100 µM (active).

Regarding `CCC(=C(c1ccc(O)cc1)c1ccc(OCCN(C)C)cc1)c1ccccc1`, the AC50 was 7.1 µM (active) and 11.2 µM (active) in [1]; 7.1 µM (active) and 9.41 µM (active) in assay [2]; 1.05 µM (active) [middle of 4 runs] in [3]; 3.6 µM (active) in [6]; 10 µM (active) in assay [8]. Further, the outcome in [1], in [2], in [4], in [6], in [7] and in [8] was inactive.

Consider `CC(C)(C)CC(C)(C)c1ccc(O)c(-n2nc3ccccc3n2)c1`, for which the outcome in [1], in assay [2], in assay [4], in assay [9], in assay [5] and in assay [6] was inactive. For the same compound, the outcome in assay [7] and in [8] was inactive. Besides, the AC50 in assay [3] was 1.15 µM (active).

For the compound `c1ccc2cc3c(ccc4ccccc43)cc2c1`, the outcome in assay [1], in [2], in assay [3], in [9], in [6] and in assay [7] was inactive. Besides, in [8], the compound was classed as inactive. Moreover, the AC50 in assay [3] is 8.53 µM (active) and 20.8 µM (active); in assay [9], 1.44 µM (active).

On to `FC(F)(I)C(F)(F)C(F)(F)C(F)(F)C(F)(F)C(F)(F)I`, for which the result in assay [1], in [3], in assay [4], in [9], in assay [5] and in assay [10] was inactive. For the same compound, the result in assay [6] and in [7] was inactive. Besides, the AC50 in assay [2] and in [8] was 16 µM (active) throughout.

For the compound `CCCCCCCCOC(=O)CCCCCCCCC(=O)OCCCCCCCC`, the result in assay [1], in assay [2], in assay [3], in [4], in assay [9] and in [10] was inactive. The call in assay [6], in assay [7] and in [8] was inactive.

Consider `ClC1=C(Cl)C(Cl)(Cl)C(Cl)=C1Cl`, for which the concentration at half-maximal activity (AC50) was 13.5 µM (active) in assay [1]; 18.4 µM (active) and 6.7 µM (active) in [2]; 16.2 µM (active) and 6.82 µM (active) in assay [3]; 11.1 µM (active) in assay [6]; 21.7 µM (active) in [7]. Also, the outcome in assay [1], in assay [4], in [9], in assay [5], in assay [6] and in [7] was inactive. Also, the outcome in assay [8] was inactive.

As for `CCOC(=O)CC(O)(CC(=O)OCC)C(=O)OCC`, the outcome in assay [1], in assay [2], in assay [3], in assay [9], in assay [5] and in assay [10] was inactive. The result in assay [6], in assay [7] and in [8] was inactive. Besides, the half-maximal activity concentration (AC50) in assay [3] is 50.4 µM (active).

Take `CCCCC[C@H](O)CC(=O)CCc1ccc(O)c(OC)c1`: the outcome in assay [1], in assay [2], in assay [4], in assay [9], in assay [5] and in assay [6] was inactive. In addition, the outcome in assay [7] and in assay [8] was inactive. The AC50 in assay [3] was 18.1 µM (active).

On to `O=C(OCCOCCOC(=O)c1ccccc1)c1ccccc1`, for which the outcome in assay [1], in assay [2], in [3], in [4], in [9] and in assay [5] was inactive. Also, the compound was classed as inactive in assay [6], in [7] and in [8].
